High-throughput results deposited in PubChem by National Center for Advancing Translational Sciences (NCATS).
TDP1 block: inhibitors of human tyrosyl-DNA phosphodiesterase TDP1 | Potency, µM (titrated, usually from 130 µM), for inactives: at the top dose activity change, negative = inhibition, actives largely listed as inhibitors | Q9NUW8 | AID 485290 | recombinant TDP1, AlphaScreen DNA substrate cleavage | 0.28% of 350,000 active; also: potency is read from the fitted curve at half-maximal effect; nearly all actives have a fitted effect of over 40% in size
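Recombinant E. coli-expressed Tdp1 (1 nM) preincubated with compound 15 min at RT, then 5'-biotin/3'-phosphotyrosine-FITC DNA substrate (15 nM) added for 5 min. AlphaScreen beads (10 ug/ml) added, 10 min RT; tyrosine-FITC cleavage read as signal loss.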
IL-1B inflam inh: inhibitors of inflammasome signaling (IL-1 beta secretion). THP-1 LPS/ATP IL-1B secretion, AlphaLISA, 16 h; active compounds read low. activity change, % at 57.5 µM. 4.7% of 360,000 active. AID 743279; in the data active = activity change below about -50%; inconclusive = mostly about -30% to -49%
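THP-1 cells pretreated 1 hr with compounds (up to 57.5 uM final), then stimulated with LPS (250 ng/mL final) plus ATP (1.25 mM final); secreted IL-1B measured by AlphaLISA after 16 hr, decreased signal indicating inhibition.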
TDP1 cell noCPT: qHTS for Inhibitors of human tyrosyl-DNA phosphodiesterase 1 (TDP1): qHTS in cells in absence of CPT; DT40 Tdp1-/- hTDP1 cells, no CPT, ATP luminescence, 48 h; Potency, µM (doses to about 46.2 µM), inactives show at the top dose activity change, negative = growth inhibition, actives largely listed as inhibitors; 15% of 420,000 active; also: potency is read from the fitted curve at half-maximal effect; nearly all actives have a fitted effect of over 55% in size
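DT40 Tdp1-/-;hTDP1 cells, no CPT (DMSO vehicle only), 400 cells/well; compounds pin-transferred; ≥48 hr, 37 °C; CellTiter-Glo 30 min RT dark, luminescence read.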
Six1-Eya2 blk: blocks human Six1 binding to Eya2; Q15475+O00167; AlphaScreen GST-Six1/His-Eya2 binding, biochemical; active compounds read low; activity change, % (concentration not given with the values); 0.56% of 360,000 active; AID 651725; in the data active = activity change below about -65%; inconclusive = mostly about -30% to -63%
Target sequence (O00167 whole entry, looked up): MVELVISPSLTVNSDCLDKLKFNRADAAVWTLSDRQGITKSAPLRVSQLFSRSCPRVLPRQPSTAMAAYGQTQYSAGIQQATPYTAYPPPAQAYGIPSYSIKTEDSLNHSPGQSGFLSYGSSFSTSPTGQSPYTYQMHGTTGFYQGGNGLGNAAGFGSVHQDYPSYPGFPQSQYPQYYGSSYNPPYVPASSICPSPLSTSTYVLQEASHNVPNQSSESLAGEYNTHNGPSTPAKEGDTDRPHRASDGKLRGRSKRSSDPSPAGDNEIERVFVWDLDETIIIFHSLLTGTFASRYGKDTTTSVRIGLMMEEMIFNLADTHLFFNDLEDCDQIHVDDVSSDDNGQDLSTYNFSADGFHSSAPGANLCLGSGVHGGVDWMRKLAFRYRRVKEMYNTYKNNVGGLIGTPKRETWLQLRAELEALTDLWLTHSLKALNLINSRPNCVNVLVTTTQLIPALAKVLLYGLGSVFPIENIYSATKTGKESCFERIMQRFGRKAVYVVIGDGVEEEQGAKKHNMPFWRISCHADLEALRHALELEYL
Target sequence (Q15475 whole entry, looked up): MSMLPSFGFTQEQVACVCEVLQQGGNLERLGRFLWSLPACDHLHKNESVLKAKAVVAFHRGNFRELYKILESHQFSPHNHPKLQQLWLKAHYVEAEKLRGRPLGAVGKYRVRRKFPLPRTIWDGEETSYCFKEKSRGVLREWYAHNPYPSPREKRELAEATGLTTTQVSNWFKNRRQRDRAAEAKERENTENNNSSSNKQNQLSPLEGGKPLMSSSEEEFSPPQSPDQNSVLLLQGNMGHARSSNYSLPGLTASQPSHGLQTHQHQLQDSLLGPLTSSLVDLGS
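AlphaScreen luminescence read after one hour at 37 °C in darkness. Pin-transferred compounds met GST-Six1 and His-Eya2 protein (5X stock 250 nM/500 nM) plus glutathione donor and Ni-chelate acceptor beads (5X, 50 ug/mL).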
DT40 TDP1 CPT: DT40-hTDP1 cell growth loss with CPT; Potency, µM (series often up to 46.2 µM), inactives show at the highest dose activity change, negative = growth inhibition, most hits filed as inhibitors; chicken DT40 Tdp1-/-;hTDP1 cells + 20 nM CPT, ATP luminescence, 48 h; AID 686979; 12% of 420,000 active; also: potency is read from the fitted curve at half-maximal effect; nearly all actives have a fitted effect of over 55% in size
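Chicken DT40 Tdp1-/- cells stably complemented with human TDP1 were seeded at 400 cells/well in medium containing 20 nM camptothecin, exposed to pin-transferred compounds, and grown at 37 °C for at least 48 hr. Viability was read as ATP luminescence.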
CtBP-E1A blk: blocks the CtBP interaction with E1A; AlphaScreen GST-E1A/His-CtBP binding, 1536-well; active compounds read low; activity change, % (concentration not given with the values); 0.49% of 340,000 active; AID 651724; in the data active = activity change below about -65%; inconclusive = mostly about -30% to -63%
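In 5 uL wells, 23 nL compound meets equimolar GST-E1A and His-CtBP (5X stock 125 nM each) for 2 h, 37 °C. Beads (5X, 50 ug/mL) then 1 h, 37 °C, dark.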
* hit, by the source's call; i = inactive; ? = inconclusive; nt = no result given; ! = not active in a repeat; [ ] = remark or other dose. Compounds with a hit are over-represented: about 18% of the library has one in this group of screens. Unless noted, calls follow the shape of the dose curve; as a rule, active = well fitted curve in the direction sought with a large enough effect; inconclusive = small, poorly fitted or top-dose-only effect, or another doubt; inactive = no such curve, though single readings can be large; an effect the other way counts as inactive or inconclusive. % is scaled to controls: 0 for no effect and ±100 for the full control effect.

SMILES | TDP1 block | IL-1B inflam inh | TDP1 cell noCPT | Six1-Eya2 blk | DT40 TDP1 CPT | CtBP-E1A blk
Cc1nn(-c2ccccc2)c(C)c1-c1cc(C(=O)N/N=C/c2ccc(O)cc2)[nH]n1 | 5% | -22 | ? | -14 | 26µM* | ?
COc1ccccc1NCC(=O)N/N=C(\C)c1ccc(Br)s1 | 2% | -11 | -5% | 6 | -26% | -10
CCOc1ccc(C=NNC(=O)c2cccc3ccccc23)cc1OCC | nt | 7 | 18µM* | ? | ? | -20
CCOc1ccc2nc(NC(=O)c3ccc(C)o3)sc2c1 | nt | -30 | 18µM* | -9 | ? | -3
CCOC(=O)CNC(=O)Cn1cnc2c(nnn2-c2cccc(OC)c2)c1=O | nt | -6 | 13% | 0 | -5% | -1
Cc1ccc2c(c1)c1c(n2CC(O)CN2C(=O)CNC2=O)C(=O)CCC1 (centres undefined) | -3% | -10 | 4% | -3 | 7% | 4
CCOC(=O)c1c(NC(=O)CCCOc2ccc(Cl)cc2)sc2c1CCC2 | 2%[2.28 µM] | nt | -12% | nt | -11% | nt
COc1ccc2cc(S(=O)(=O)N3CCCC(C)C3)ccc2c1 (centres undefined) | -9% | ? | 23µM* | -4 | ? | 12
Cc1ccc(CCNC(=O)C2CCN(S(=O)(=O)N3CCOCC3)CC2)cc1 | 0% | 13 | ? | 2 | -1% | nt
O=C(O)CCCC(=O)Nc1ccc(N2CCCC2)cc1 | -12% | -7 | ? | -26 | -11% | -14
CCCC(=O)Oc1c(Sc2ccc(C)cc2)c(C)nn1-c1ccccc1 | 12% | nt | -17% | nt | -17% | nt
COc1cc(C#Cc2c(-c3cncn3C)n(C)c3ccc(-c4cnc(OC)nc4)cc23)cc(OC)c1 | 3% | -58* | ? | -14 | 16µM* | -3
O=C(O)c1cc(O)c2c(c1)C(=O)c1cc(O)cc(O)c1C2=O | nt | -24 | 15µM*! | ? | 13µM*! | -16
CC1(C)CC2CC(C)(CN2S(=O)(=O)c2ccc(C(=O)Nc3cc(S(=O)(=O)N4CCOCC4)ccc3Cl)cc2)C1 (centres undefined) | -3% | 48 | 2.9µM* | 1 | 3.3µM* | 1
CC(NCC(O)COCCC12CC3CC(CC(C3)C1)C2)c1ccccc1 (centres undefined) | -5% | -98* | 15µM* | -2 | 6.5µM* | -2
N#C/C(=C\c1ccc(O)c(O)c1)C(=O)NCCCCc1ccccc1 | 17%[56.1 µM] | nt | 8.4µM* | nt | 6.7µM* | nt
O=C(COC(=O)c1cc(S(=O)(=O)N2CCOCC2)ccc1Cl)NCc1ccco1 | 1% | 3 | 2% | 0 | 13% | 5
COc1cc(-c2ccc3c(=O)c4ccccc4n(C)c3c2)cc(OC)c1OC | nt | ? | 12µM* | 21 | 16µM* | nt
COc1cc(Nc2ccc(S(=O)(=O)N3CCN(C)CC3)cc2[N+](=O)[O-])cc(OC)c1 | -1%[0.505 µM] | -29 | ? | ? | ? | ?
Cc1ccccc1NC(=S)NC1CCCC1 | nt | -2 | -23% | 1 | -19% | -5
CC1Cc2ccccc2N1C(=O)CSc1nnnn1C1CCCC1 (centres undefined) | 8% | 0 | ? | -3 | -15% | -1
CCOC(=O)CCS(=O)(=O)c1nc(-c2ccccc2)cc(C(F)(F)F)n1 | 3% | -99* | 0.65µM* | -14 | 0.41µM* | 8
CC[C@H](C)[C@@H]1NC(=O)[C@H]([C@@H](C)CC)NC(=O)[C@@H](CC(C)C)NC(=O)[C@H](Cc2ccccc2)NC(=O)[C@H](Cc2ccccc2)NC(=O)[C@@H]2CCCN2C(=O)[C@@H]2CCCN2C(=O)[C@H](C(C)C)NC(=O)[C@H](CC(C)C)NC1=O | 1% | -15 | 8.2µM* | 6 | 6.5µM* | 7
Nc1ccc2c(c1)C(=O)c1ccccc1-2 | nt | -9 | -10% | -24 | 3% | -10
Clc1ccc(N(CC2CO2)CC2CO2)cc1 (centres undefined) | nt | -24 | 0.65µM* | 1 | 0.46µM* | 7
SMILES | TDP1 block | IL-1B inflam inh | TDP1 cell noCPT | Six1-Eya2 blk | DT40 TDP1 CPT | CtBP-E1A blk
COc1cc(Nc2nc(SCc3cccc(Cl)c3)nc3ccccc23)cc(OC)c1 | -10% | nt | ? | nt | ? | nt
Cc1nc(N2CCN(C)CC2)c2sc(=S)n(-c3ccccc3)c2n1 | 8% | -16 | ? | 0 | ? | -1
COCCN(C(=S)Nc1cc(C)cc(C)c1)C(C)c1ccco1 (centres undefined) | 0% | -12 | 26µM* | 2 | ? | nt
NCCc1ccc(O)c(O)c1 | nt | -1 | 4.6µM* | -1 | 5.2µM* | -4
CN(CC(=O)Nc1cccc(F)c1)C(=O)CCCc1nc2ccccc2c(=O)[nH]1 | nt | 12 | -5% | -14 | ? | 10
COc1ccc(C(=O)Nc2ccc3c(c2)N(C2CCCC2)C(=O)c2ccccc2S3)cc1OC | 3% | nt | 5.2µM* | nt | 10µM* | nt
Cc1n[nH]c(C)c1S(=O)(=O)N1CCCC(C(=O)NC2CCCc3ccccc32)C1 (centres undefined) | 5% | 6 | 18µM* | -8 | 21µM* | 0
COc1ccc(NC(=O)/C(C#N)=C\c2ccc(OCc3ccc(C(=O)O)cc3)c(OC)c2)cc1 | ? | 39 | -19% | -5 | -6% | -20
CCOC(=O)c1c(C)[nH]c(C)c1S(=O)(=O)N(C)CC(=O)Nc1cccc(Cl)c1C | 3% | nt | ? | nt | ? | nt
CC12CN3CCN(CC(C3)/C1=N/NC(=O)Nc1ccccc1)C2 | -2% | -9 | 2% | 0 | 11% | 5
O=C(CCN1C(=O)/C(=C/c2ccccc2)SC1=S)N[C@@H](CO)Cc1ccccc1 | 5% | -61* | 10µM* | -13 | 18µM* | -15
CC(=O)Oc1ccc(-c2ccc(C(=O)OCC(=O)N(C)CC(=O)Nc3ccccc3Cl)cc2)cc1 | 1% | i | -16% | ? | ? | -20
CC(=O)c1ccc(N2CCN(C(=O)Nc3cccc(F)c3)CC2)cc1 | 2% | -5 | ? | 7 | 21µM* | nt
CCCS(=O)(=O)NC(=O)C1(C)CCCN(C(=O)c2cc3ccccc3s2)C1 (centres undefined) | nt | 55 | -1% | 12 | -10% | 6
Cn1cc(/C=N/NC(=O)c2cccc([N+](=O)[O-])c2)c2ccccc21 | 3% | 34 | -28% | -1 | 2% | 5
COc1ccc(N=C2CC(C)(C)CC(=O)/C2=C(/O)c2ccccc2)cc1 | 6% | 8 | ? | 5 | -19% | 8
COc1ccc(NC(=O)COc2ccc(S(=O)(=O)NC3CCCCC3)cc2)cc1OC | 0% | nt | 21µM* | nt | ? | nt
Cc1ccccc1OCC(=O)Nc1ccc(N2CCN(C)CC2)c(Cl)c1 | 0%[0.0935 µM] | ? | 15µM* | -3 | ? | -6
Cc1ccc(-n2nnnc2CN2CCCCC2)cc1 | -3% | 0 | 2% | 5 | 9% | -1
Cc1ccc(CNC(=O)c2ccc(S(=O)(=O)Nc3c(C)n(C)n(-c4ccccc4)c3=O)cc2)cc1 | 4% | 7 | 21µM* | 6 | ? | -22
O=C1OC(CCl)CN1Cc1c(Cl)cccc1Cl (centres undefined) | nt | 2 | -7% | 7 | 13% | 8
